Data on 18 molecules can be found in PubChem BioAssay (Tox21).

Values without a mark were called inactive. Inconclusive results are not listed. The source made the active and inactive calls. Unless noted, the call rests on the fitted dose curve; in most records, active means well fitted curve in the direction sought with a large enough effect in the repeat runs; inconclusive means weak or mixed curves; inactive means flat fitted curve, though single readings scatter.

The nature of assay [1]: qHTS assay to test for compound auto fluorescence at 535 nm (green) in HEK293 cells (AID 720680). As to conditions: green autofluorescence 485/535 nm; series mostly up to 91.3 µM. For orientation: qHTS replaces the single test concentration by a dilution series.
Assay [2] is described as follows: qHTS assay to test for compound auto fluorescence at 460 nm (blue) in HEK293 cell free culture (AID 720681). The settings on record: cell-free medium, autofluorescence 405/460 nm (blue); series mostly up to 91.3 µM. In short, it runs like this: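 Blue fluorescence (Ex 405/Em 460 nm, triamterene-equivalent) was read immediately after pin transfer of compound or DMSO into medium (DMEM, 10% FBS) without cells.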

The nature of assay [3]: qHTS assay to test for compound auto fluorescence at 535 nm (green) in HEK293 cell free culture (AID 720682). The settings on record: cell-free medium, green autofluorescence 485/535 nm, hits give high values; series mostly up to 91.3 µM. In short, it runs like this: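 Measurement is a direct plate read of green fluorescence (485 nm in, 535 nm out) after compound addition to serum-supplemented DMEM lacking cells, with fluorescein used to express intensities.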

Assay [4] in a line: qHTS assay to test for compound auto fluorescence at 590 nm (red) in HepG2 cell free culture (AID 720684). The settings on record: cell-free medium autofluorescence, red 540/590 nm; series mostly up to 91.3 µM. The procedure, abridged: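 Plate contents were MEM with 10% FBS plus test compound or DMSO, no cells. Fluorescence was recorded with 540 nm excitation and 590 nm emission.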

Assay [5] is described as follows: qHTS assay to test for compound auto fluorescence at 460 nm (blue) in HepG2 cell free culture (AID 720685). As to conditions: Cell-free culture medium, blue autofluorescence 405/460 nm; series mostly up to 91.3 µM. The procedure, abridged: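 Compound (23 nL) or DMSO pinned into cell-free MEM with 10% FBS; blue fluorescence read at 405/460 nm excitation/emission, expressed as auto-fluorescence equivalency to triamterene.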

Assay [6] in a line: qHTS assay to test for compound auto fluorescence at 535 nm (green) in HepG2 cell free culture (AID 720686). As to conditions: Cell-free medium, green autofluorescence 485/535 nm; series mostly up to 91.3 µM.
The nature of assay [7]: qHTS assay to test for compound auto fluorescence at 460 nm (blue) in HepG2 cells (AID 720687). As to conditions: autofluorescence 405/460 nm, 1 h; series mostly up to 91.3 µM. The procedure, abridged:
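Blue-channel autofluorescence (Ex/Em 405/460 nm, triamterene-equivalent) was measured after 1 hr compound exposure at 37 C, 5% CO2. Cells were HepG2, plated overnight at 37 C in MEM plus 10% FBS.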

A short description of assay [8]: qHTS assay to test for compound auto fluorescence at 590 nm (red) in HEK293 cell free culture (AID 720683). As to conditions: cell-free medium autofluorescence, Ex540/Em590 red; series mostly up to 91.3 µM. In short, it runs like this: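 Red-channel autofluorescence of compounds in culture medium (DMEM, 10% FBS), no cells, measured at 540/590 nm. Rose Bengal sodium is the reference fluorophore for equivalence.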

For assay [9], the target named is Glucocorticoid receptor (Homo sapiens) (UniProt P04150). Kind of assay: qHTS assay to identify small molecule agonists of the glucocorticoid receptor (GR) signaling pathway (AID 720691; active means well fitted activation curve with a large enough effect in the signal ratio in the repeat runs, not every such curve was filed as active; the % refers to the signal ratio). The settings on record: GR-bla HeLa, beta-lactamase reporter ratio, 18 h; series mostly up to 62.4 µM. In short, it runs like this:
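Fluorescence intensity from LiveBLAzer B/G FRET substrate (2 h, room temperature) reports beta-lactamase expression driven by the glucocorticoid response element in GR-bla HeLa cells after 18 h compound exposure at 37 C.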

Assay [10] shares this target. As to the kind of experiment: qHTS assay to identify small molecule antagonists of the glucocorticoid receptor (GR) signaling pathway (AID 720692; active means well fitted inhibition curve with a large enough effect in the signal ratio in the repeat runs, not every such curve was filed as active; the % refers to the signal ratio; further: potency means the concentration at half of the fitted maximal effect). The settings on record: GR-bla HeLa, beta-lactamase FRET ratio, dexamethasone-stimulated, 18 h; series mostly up to 58.5 µM. The procedure, abridged: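 HeLa GR-bla cells; cmpd + dex 5 nM final, 18 h 37 C; LiveBLAzer B/G FRET substrate 2 h RT; fluorescence intensity read. Antagonist mode, qHTS.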
On the % scale 0 is the no-effect control and ±100 the full control effect.

Sequence of Glucocorticoid receptor (Homo sapiens) (P04150 whole entry, looked up): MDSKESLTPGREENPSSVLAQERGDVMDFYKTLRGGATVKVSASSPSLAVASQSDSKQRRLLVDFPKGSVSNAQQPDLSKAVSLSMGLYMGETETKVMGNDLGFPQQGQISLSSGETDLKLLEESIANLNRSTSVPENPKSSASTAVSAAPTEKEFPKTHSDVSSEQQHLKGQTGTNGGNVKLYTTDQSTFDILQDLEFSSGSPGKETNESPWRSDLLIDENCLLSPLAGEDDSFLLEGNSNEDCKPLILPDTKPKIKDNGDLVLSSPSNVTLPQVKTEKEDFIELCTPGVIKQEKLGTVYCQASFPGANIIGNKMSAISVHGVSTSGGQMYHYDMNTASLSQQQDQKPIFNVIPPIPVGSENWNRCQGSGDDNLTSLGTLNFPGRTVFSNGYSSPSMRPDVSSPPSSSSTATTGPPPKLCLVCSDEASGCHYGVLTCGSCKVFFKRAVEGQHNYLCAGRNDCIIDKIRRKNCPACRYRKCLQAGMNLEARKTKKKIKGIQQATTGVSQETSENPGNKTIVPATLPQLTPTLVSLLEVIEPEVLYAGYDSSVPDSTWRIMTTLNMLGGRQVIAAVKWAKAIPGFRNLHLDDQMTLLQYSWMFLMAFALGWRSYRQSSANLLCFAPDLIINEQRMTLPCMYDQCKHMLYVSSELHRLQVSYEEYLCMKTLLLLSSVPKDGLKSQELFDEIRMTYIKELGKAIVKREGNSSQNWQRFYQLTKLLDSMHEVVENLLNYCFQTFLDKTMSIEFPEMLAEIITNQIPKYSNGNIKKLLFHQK

For the molecule `CCc1cnc(C(=O)O)c(C(=O)O)c1`, the result in assay [1], in assay [3], in assay [4], in assay [5], in assay [6] and in assay [7] was inactive. The Potency entry in assay [2] is “inactive”.
In the case of `C/C(=C\C(C)CC(C)CC(C)C)C1CC(=O)OC1=O` (stereo not drawn), the result in [1], in assay [3], in assay [8], in assay [4], in assay [5] and in [6] was inactive. Also, the Potency entry in assay [2] and in assay [9] was “inactive” throughout. In addition, in assay [10], the Potency was 24.6 µM (active).
As to `C=CC(=O)OCCCCCCCCCC`, the call in assay [1], in assay [3], in assay [8], in [5], in assay [6] and in assay [7] was inactive. Moreover, the Potency entry in assay [2], in [9] and in [10] was “inactive” each time.
In the case of `O=c1c2ccccc2oc2ccccc12`, the molecule was classed as inactive in assay [1], in [3], in assay [8], in [5], in assay [6] and in assay [7]. Also, the Potency entry in assay [2], in [9] and in assay [10] was “inactive” throughout.
Take `Cc1cccc(C)c1NC(=O)CN1CCCC1`: the result in [1], in assay [3], in assay [8], in [4], in [5] and in assay [6] was inactive. Also, the Potency entry in assay [2], in assay [9] and in [10] was “inactive” in each case.
For the molecule `CC(=O)c1ccc(Cl)c(Cl)c1Cl`, the molecule was classed as inactive in assay [1], in assay [3], in [8], in assay [4], in [5] and in [6]. The Potency result in [2] and in assay [9] was “inactive” throughout.
With `COc1ccc(/C=C/S(=O)(=O)NC(=O)c2ccc(C)cc2Cl)cc1`, the molecule was classed as inactive in assay [1], in [3], in assay [8], in assay [5], in assay [6] and in [7]. Moreover, the Potency result in assay [2] is “inactive”.
With `CCCCOC(=O)C(C)Oc1ccc(Oc2ccc(C(F)(F)F)cn2)cc1` (stereo not drawn), the result in assay [1], in [3], in assay [8], in [5], in [6] and in assay [7] was inactive. Also, the Potency result in assay [2] and in assay [9] was “inactive” throughout.
As for `CCCC1CCCC(=O)O1` (stereo not drawn), the molecule was classed as inactive in assay [1], in assay [3], in [4], in assay [5], in assay [6] and in assay [7]. The Potency result in [2], in assay [9] and in assay [10] was “inactive” throughout.
Consider `CC(=O)Nc1ccccc1O`, for which the call in assay [1], in [8], in [4], in assay [5], in [6] and in assay [7] was inactive. Also, the Potency entry in assay [2] is “inactive”.
For `Cc1ccc2ccccc2c1[N+](=O)[O-]`, the result in assay [1], in assay [4], in [5] and in assay [6] was inactive. Further, the Potency entry in assay [2] and in [9] was “inactive” in each case.
As to `COC(=O)/C=C/C(C)=C\C=C\C(C)=C\C=C\C=C(C)\C=C\C=C(C)\C=C\C(=O)O`, the molecule was called inactive in assay [1], in assay [8], in [4], in assay [5], in assay [6] and in [7]. In addition, the Potency result in assay [2] and in assay [9] was “inactive” throughout.
For the molecule `CC(COc1ccccc1)NC(C)C(O)c1ccc(O)cc1` (stereo not drawn), the fluorescence, % of fluorescein in assay [1] is 0.0104% [at 18.6 µM]. Besides, the values for the fluorescence, % of fluorescent control in assay [2], in [5] and in assay [7] were 0.128% [at 18.6 µM], -0.0841% [at 18.6 µM] and 0.0066% [at 18.6 µM], respectively. Further, the activity change in [3] was -0.0013% [at 18.6 µM]. Further, the fluorescence, % of Rose Bengal in assay [4] is -0.0388% [at 18.6 µM]. The fluorescence, % of fluorescein control in assay [6] is 0.0107% [at 18.6 µM]. Further, the Potency result in [9] and in assay [10] was “inactive” each time.
In the case of `O=P(c1ccccc1)(c1ccccc1)c1ccccc1`, the molecule was classed as inactive in assay [1], in [8], in [5] and in [6]. Also, in [2], the Potency entry is “inactive”.
With `CS(C)=O`, the outcome in assay [1], in assay [8], in [4], in assay [5], in assay [6] and in assay [7] was inactive. Also, the Potency entry in assay [2], in [9] and in assay [10] was “inactive” in each case.
Take `COC(=O)c1cc(Cl)ccc1[N+](=O)[O-]`: the outcome in assay [1], in assay [4], in [5], in assay [6] and in assay [7] was inactive. For the same molecule, the Potency entry in assay [2], in [9] and in assay [10] was “inactive” throughout.
For `CCCCCCC/C=C/C=O`, the call in [1], in assay [8], in assay [5], in assay [6] and in assay [7] was inactive. The Potency result in [2] and in [9] was “inactive” throughout.
For the molecule `CC(C)CCCCCCCOC(=O)c1ccc(C(=O)OCCCCCCCC(C)C)c(C(=O)OCCCCCCCC(C)C)c1`, the molecule was called inactive in assay [1], in assay [8], in [4], in [5], in assay [6] and in [7]. For the same molecule, the Potency entry in assay [2], in assay [9] and in assay [10] was “inactive” throughout.
